Our source for the growth values is PubChem BioAssay (NCI).

About 83,000 compounds went through this panel and 20% of them were active in at least one assay; those are over-represented in the sample as a whole.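 48-hour exposure, single concentration, 96-well plates; percent growth endpoint where 0 means no net growth. Active: below 10.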 A number with no mark means an inactive call. The source made the active and inactive calls.

For the assay, the system named is MDA-MB-468 breast. Put plainly: NCI-60 one-dose screen, 48 h (100 = growth as untreated, 0 = no growth, -100 = all killed). Conditions: 10 µM unless noted.
With `COc1ccc2cc(C(C)C(=O)Nc3ccc(-c4n[nH]c(=S)n4C4CCCCC4)cc3)ccc2c1` (stereo unspecified), the growth was 111%. In the case of `COc1ccc(-c2cnnn2-c2nonc2-n2cccc2)cc1OC` it was 40.1%; in that of `O=C(CNCCN1CCOCC1)N1c2cccc3cccc(c23)N(C(=O)CNCCN2CCOCC2)C1c1cn(-c2ccccc2)nc1-c1cccc([N+](=O)[O-])c1`, 35.8%; in that of `COc1ccccc1/C=C/C(=O)c1nnn(-c2ccc(C(=O)O)cc2)c1C`, 74.5%.

Turning to `COc1ccc(C(=O)c2cc(C)c(OC)c(C)c2)c(OC)c1OC(=O)C(Cl)Cl`, the growth was 11.4%. In the case of `Cc1csc(/N=C(N)/N=C(\N)c2cccc(Br)c2)n1` it was 79.7%. Consider `C#CCNC1CCC(c2csc(C#C)n2)=C1C` (stereo unspecified), for which the growth is 58.9%.

Regarding `O=C(COc1ccc(-c2nc3cc(Cl)c(Cl)cc3[nH]2)cc1)N=Nc1c(O)[nH]c2ccc(Cl)cc12`, the growth is 68.5%.

Consider `O=C(CSc1nnc(-c2ccc(Cl)cc2)n1-c1ccccc1)Nc1cccc(Cl)c1`, for which the growth is 79.8%.

Take `COc1cc(C(=O)/C=C/c2c(Cl)nc3sccn23)cc(OC)c1OC`: the growth is 60.1%. In the case of `CN1CCN(Cc2ccc(NC(=O)c3nc4ccc5[nH]ncc5c4c4c3CCCC4)cc2C(F)(F)F)CC1`, the growth was -92.9% (active). On to `COC(=O)/C(CCC=C(C)C)=C1\[C@@H](OC(C)=O)C[C@@]2(C)[C@H]1CC(=O)[C@H]1[C@@]3(C)CC[C@H](NCc4ccccc4)[C@@H](C)[C@@H]3CC[C@@]12C`, for which the growth was 87.2%. For the compound `CSc1nc(C)c(C(=O)CCN2CCN(c3ccccn3)CC2)s1`, the growth is 87.1%. `CCN1CCN(c2nc(C)cc(N(CCCNc3ccnc4cc(Cl)ccc34)Cc3ccc4c(c3)OCO4)n2)CC1`: the growth was -33.5% (active). As for `COc1ccc(/C=C2\CCCC3=C2NC(N)=NC3c2ccc(OC)c(OC)c2)cc1OC` (stereo unspecified), the growth was -16.3% (active). In the case of `COc1cc2nc(N3CCCC3)nc(NCCc3ccccc3)c2cc1OC` it was 6.66% (active). As to `C=C1CC[C@@H]2[C@](C)(COC(C)=O)[C@H](OC(C)=O)CC[C@@]2(C)[C@@H]1C/C=C1/C(=O)OC[C@H]1OC(C)=O`, the growth is 7.98% (active). In the case of `CN1CCN(c2ccc(NC(=O)c3cncnc3Nc3ccc(OCc4cccc(F)c4)c(Cl)c3)cc2)CC1` it was 71.8%; in that of `Cc1cc(-c2cc(OC(=O)c3ccccc3)ccc2Cl)cc2nnc(Nc3ccc(OCCN4CCCC4)cc3)nc12`, 84.3%. To `O=[N+]([O-])c1ccc(NC(=S)N/N=C/c2cc3ccccc3n3nnnc23)cc1` belongs 61.7%; to `CC(=O)c1ccc2c(ccc3ccccc32)c1`, 95.5%; to `COc1ccc(/C(C)=C(\c2ccc(Cl)cc2)c2ccc(OCCN3CCCCCC3)cc2)cc1F`, 35.3%. To `COC(=O)c1nc(-c2ccccc2)oc1S(=O)(=O)Cc1ccccc1` belongs 59.3%; to `Nc1ccc(/C=N/Nc2ccnc3c(O)cccc23)c2cccnc12`, 73.6%; to `CC(=O)c1nc2ccccc2n1CCn1cc(CC(N)C(=O)O)c2ccccc21` (stereo unspecified), 118%. With `COC(=O)c1cc(O)c2cc3c(cc2c1-c1cc(OC)c(OC)c(OC)c1)OCO3`, the growth is -8.52% (active).

On to `COc1ccc(-n2c(SCc3cc(OC)c(OC)c(OC)c3)nc3ccc(C)cc3c2=O)cc1`, for which the growth is 46.8%. In the case of `Cc1ccc2c(N/N=C\c3ccco3)cc(C)nc2n1` it was 70.2%. Regarding `CC(=O)NC1(C(=O)O)CCCC1`, the growth is 116%. In the case of `COC(=O)/C=C1/SC(=Nc2cccc(OC)c2)N(CCc2c[nH]c3ccc(O)cc23)C1=O` it was 49.3%; in that of `Oc1ccc2c(c1)CCc1ccccc1-2`, 105%; in that of `Nc1cccc(Nc2cc(S(=O)(=O)O)c(N)c3c2C(=O)c2ccccc2C3=O)c1`, 112%. To `COc1cc(C(=O)c2cnc(-c3cccc4[nH]ccc34)[nH]2)cc(OC)c1OC` belongs -2.51% (active); to `COc1cccc2c1C(=O)c1c(O)c3c(c(O)c1C2=O)C[C@](O)(C(=O)CO)C[C@H]3O[C@@H]1C[C@@H](NC(=O)CCCCCN(C)C2(c3ccc(F)cc3)CC3CCC2C3)[C@H](O)[C@@H](C)O1` (stereo partly specified), 4.63% (active); to `Nc1nc(N)c2cc(CNc3ccc(C(=O)NC(CC(=O)O)C(=O)O)cc3)ccc2n1` (stereo unspecified), 61.4%. `Cc1[nH]c(-c2nc3ccccc3[nH]2)c(C)c1C(=O)NNc1ccc(Cl)cc1`: the growth was 84.8%.
